According to PubChem BioAssay AID1159580 (chemical genetic matrix, 2015):
In all, about 5,500 compounds went through this assay and about 2,000 (36%) were called active. Roughly 18% stayed inconclusive and do not appear here. Cut-off read from the data, not from the text of the source: active = normalized growth mostly below about 0.91 (no sharp cut-off); inconclusive = no clear call, values can overlap the other calls; inactive = mostly above about 0.92. Some of the results follow.

Experiment: chemical genetic growth profiling, strain panel (AID 1159580);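 note: tested at 20 µM; growth read once vehicle control cultures reached saturation at 30 °C; 1 = growth at the plate median or of vehicle wells; lower values mean less growth of the strain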
Details: S. cerevisiae deletion strains, growth OD

Measured: normalized growth

COC1C=CC23c4cc5c(cc4CN(CC2O)[C@@H]3C1)OCO5 (stereo partly specified)
inactive: locus YAL021C, strain ccr4, stronger effect = lower value 0.974 | locus YAL026C, strain drs2, stronger effect = lower value 0.956 | locus YAL030W, strain snc1, stronger effect = lower value 0.989 | locus YBL061C, strain skt5, stronger effect = lower value 0.967 | locus YBR009C, strain hhf1, stronger effect = lower value 0.969 | locus YBR021W, strain FUR4, stronger effect = lower value 1.01 | locus YBR023C, strain chs3, stronger effect = lower value 0.966 | locus YBR171W, strain sec66, stronger effect = lower value 0.962 | locus YBR229C, strain ROT2, stronger effect = lower value 1.01 | locus YBR231C, strain swc5, stronger effect = lower value 0.963 | locus YBR279W, strain paf1, stronger effect = lower value 0.971 | locus YCL011C, strain gbp2, stronger effect = lower value 0.956 | locus YCL016C, strain dcc1, stronger effect = lower value 0.992 | locus YCL029C, strain bik1, stronger effect = lower value 1 | locus YCL069W, strain vba3, stronger effect = lower value 0.948 | locus YCR088W, strain abp1, stronger effect = lower value 0.971 | locus YDL005C, strain med2, stronger effect = lower value 0.944 | locus YDL035C, strain GPR1, stronger effect = lower value 1.01 | locus YDL040C, strain nat1, stronger effect = lower value 0.975 | locus YDL074C, strain BRE1, stronger effect = lower value 1.05 | locus YDL101C, strain DUN1, stronger effect = lower value 1.04 | locus YDL134C, strain PPH21, stronger effect = lower value 1.03 | locus YDL185W, strain tfp1, stronger effect = lower value 1 | locus YDL192W, strain arf1, stronger effect = lower value 0.982 | locus YDR001C, strain nth1, stronger effect = lower value 0.979 | locus YDR069C, strain doa4, stronger effect = lower value 0.944 | locus YDR101C, strain arx1, stronger effect = lower value 0.962 | locus YDR137W, strain rgp1, stronger effect = lower value 0.933 | locus YDR159W, strain sac3, stronger effect = lower value 0.964 | locus YDR162C, strain NBP2, stronger effect = lower value 1.03 | locus YDR195W, strain ref2 0.962 | locus YDR297W, strain sur2, stronger effect = lower value 0.977 | locus YDR318W, strain mcm21, stronger effect = lower value 0.995 | locus YDR334W, strain swr1, stronger effect = lower value 0.966 | locus YDR335W, strain msn5, stronger effect = lower value 0.959 | locus YDR388W, stronger effect = lower value 1 | locus YDR392W, strain spt3, stronger effect = lower value 1.06 | locus YDR502C, strain sam2, stronger effect = lower value 1.01 | locus YEL003W, strain gim4, stronger effect = lower value 0.972 | locus YEL037C, strain rad23, stronger effect = lower value 0.973 | locus YEL061C, strain CIN8 (second series), stronger effect = lower value 0.945 | locus YER015W, strain faa2, stronger effect = lower value 0.986 | locus YER016W, strain bim1, stronger effect = lower value 0.971 | locus YER110C, stronger effect = lower value 1 | locus YER111C, strain swi4, stronger effect = lower value 0.961 | locus YER155C, strain BEM2 (second series), stronger effect = lower value 0.978 | locus YER155C, strain BEM2, stronger effect = lower value 0.997 | locus YER167W, strain BCK2, stronger effect = lower value 0.992 | locus YFR010W, strain ubp6, stronger effect = lower value 0.939 | locus YGL078C, strain dbp3, stronger effect = lower value 1.03 | locus YGL086W, strain mad1, stronger effect = lower value 0.999 | locus YGL167C, strain pmr1, stronger effect = lower value 0.971 | locus YGL173C, strain kem1, stronger effect = lower value 0.968 | locus YGL227W, strain vid30, stronger effect = lower value 0.979 | locus YGL240W, strain doc1, stronger effect = lower value 0.999 | locus YGL248W, strain PDE1, stronger effect = lower value 1.04 | locus YGL253W, strain hxk2, stronger effect = lower value 0.951 | locus YGR135W, strain pre9, stronger effect = lower value 1.05 | locus YGR229C, strain SMI1, stronger effect = lower value 1.06 | locus YGR252W, strain gcn5, stronger effect = lower value 1.09 | locus YHR013C, strain ard1, stronger effect = lower value 0.95 | locus YHR027C, strain rpn1, stronger effect = lower value 0.977 | locus YHR079C, strain IRE1 (second series), stronger effect = lower value 1.01 | locus YHR094C, strain hxt1, stronger effect = lower value 0.992 | locus YHR129C, strain ARP1, stronger effect = lower value 1.02 | locus YHR142W, strain chs7, stronger effect = lower value 0.956 | locus YHR200W, strain rpn10, stronger effect = lower value 1.01 | locus YIL066C, strain RNR3, stronger effect = lower value 1.02 | locus YIL073C, strain SPO22, stronger effect = lower value 0.964 | locus YIL125W, strain kgd1, stronger effect = lower value 0.981 | locus YIR030C, strain dcg1, stronger effect = lower value 1 | locus YJL092W, strain hpr5, stronger effect = lower value 0.948 | locus YJL095W, strain BCK1 (second series), stronger effect = lower value 0.965 | locus YJL095W, strain BCK1, stronger effect = lower value 1.08 | locus YJL115W, strain asf1, stronger effect = lower value 0.988 | locus YJL129C, strain trk1, stronger effect = lower value 0.976 | locus YJL134W, strain LCB3, stronger effect = lower value 1 | locus YJL154C, strain vps35, stronger effect = lower value 0.968 | locus YJL164C, strain tpk1, stronger effect = lower value 0.973 | locus YJL166W, strain qcr8, stronger effect = lower value 0.965 | locus YJL168C, strain set2, stronger effect = lower value 1.01 | locus YJL187C, strain SWE1 (second series), stronger effect = lower value 1.04 | locus YJL187C, strain SWE1, stronger effect = lower value 0.957 | locus YKL009W, strain mrt4, stronger effect = lower value 1.02 | locus YKL068W, stronger effect = lower value 1 | locus YKL085W, strain MDH1 (second series), stronger effect = lower value 1.01 | locus YKL085W, strain MDH1, stronger effect = lower value 1.01 | locus YKL160W, strain elf1, stronger effect = lower value 0.995 | locus YKR001C, strain vps1, stronger effect = lower value 0.978 | locus YKR026C, strain gcn3, stronger effect = lower value 0.983 | locus YKR091W, strain srl3, stronger effect = lower value 0.98 | locus YLL001W, strain dnm1, stronger effect = lower value 0.973 | locus YLL026W, stronger effect = lower value 1 | locus YLL041C, strain sdh2, stronger effect = lower value 0.969 | locus YLR027C, strain aat2, stronger effect = lower value 0.991 | locus YLR039C, strain RIC1, stronger effect = lower value 1.06 | locus YLR058C, strain SHM2, stronger effect = lower value 1.02 | locus YLR102C, strain apc9, stronger effect = lower value 0.995 | locus YLR221C, strain rsa3, stronger effect = lower value 0.956 | locus YLR258W, strain gsy2, stronger effect = lower value 0.97 | locus YLR262C, strain YPT6 (second series), stronger effect = lower value 0.917 | locus YLR262C, strain YPT6, stronger effect = lower value 1.07 | locus YLR268W, strain sec22, stronger effect = lower value 0.974 | locus YLR320W, strain mms22, stronger effect = lower value 0.975 | locus YLR342W, strain FKS1, stronger effect = lower value 0.99 | locus YLR357W, strain rsc2, stronger effect = lower value 0.967 | locus YLR370C, strain arc18, stronger effect = lower value 0.949 | locus YLR371W, strain rom2, stronger effect = lower value 0.976 | locus YLR384C, strain iki3, stronger effect = lower value 0.966 | locus YLR418C, strain cdc73, stronger effect = lower value 1.04 | locus YML016C, strain PPZ1, stronger effect = lower value 1.01 | locus YML032C, strain rad52, stronger effect = lower value 0.98 | locus YML120C, strain ndi1, stronger effect = lower value 1 | locus YML124C, strain tub3, stronger effect = lower value 0.991 | locus YMR058W, strain fet3, stronger effect = lower value 0.983 | locus YMR078C, strain ctf18, stronger effect = lower value 1.01 | locus YMR125W, strain sto1, stronger effect = lower value 0.922 | locus YMR129W, stronger effect = lower value 0.991 | locus YMR205C, strain PFK2, stronger effect = lower value 0.998 | locus YMR223W, strain ubp8, stronger effect = lower value 0.998 | locus YMR231W, strain pep5, stronger effect = lower value 0.974 | locus YMR263W, strain SAP30, stronger effect = lower value 1.03 | locus YMR307W, strain GAS1, stronger effect = lower value 1.06 | locus YNL067W, strain RPL9B, stronger effect = lower value 1.04 | locus YNL071W, strain lat1, stronger effect = lower value 0.97 | locus YNL153C, strain GIM3, stronger effect = lower value 1.04 | locus YNL209W, strain ssb2, stronger effect = lower value 0.981 | locus YNL233W, strain BNI4, stronger effect = lower value 1.04 | locus YNL248C, strain rpa49, stronger effect = lower value 0.949 | locus YNL250W, strain rad50, stronger effect = lower value 1.03 | locus YNL271C, strain bni1, stronger effect = lower value 0.988 | locus YNL298W, strain CLA4, stronger effect = lower value 0.994 | locus YNL307C, strain MCK1, stronger effect = lower value 1.01 | locus YNL322C, strain KRE1 (second series), stronger effect = lower value 0.935 | locus YNR049C, strain mso1, stronger effect = lower value 0.975 | locus YNR052C, strain pop2, stronger effect = lower value 0.997 | locus YOL012C, strain htz1 0.915 | locus YOL147C, strain pex11, stronger effect = lower value 1 | locus YOR001W, strain rrp6, stronger effect = lower value 0.978 | locus YOR061W, strain CKA2, stronger effect = lower value 0.996 | locus YOR069W, strain VPS5, stronger effect = lower value 1.01 | locus YOR070C, strain gyp1, stronger effect = lower value 0.999 | locus YOR080W, strain dia2, stronger effect = lower value 0.976 | locus YOR106W, strain vam3, stronger effect = lower value 0.992 | locus YOR136W, strain idh2, stronger effect = lower value 1 | locus YOR144C, strain elg1, stronger effect = lower value 0.995 | locus YOR184W, strain ser1, stronger effect = lower value 0.967 | locus YOR265W, strain rbl2, stronger effect = lower value 0.99 | locus YOR270C, strain vph1, stronger effect = lower value 0.847 | locus YOR290C, strain snf2, stronger effect = lower value 0.976 | locus YOR316C, strain cot1, stronger effect = lower value 1 | locus YPL051W, strain arl3, stronger effect = lower value 0.99 | locus YPL055C, strain LGE1, stronger effect = lower value 1.03 | locus YPL078C, strain atp4, stronger effect = lower value 0.986 | locus YPL106C, strain sse1, stronger effect = lower value 0.982 | locus YPL240C, strain hsp82, stronger effect = lower value 0.965 | locus YPR119W, strain clb2, stronger effect = lower value 0.994 | locus YPR141C, strain kar3, stronger effect = lower value 0.993 | locus YPR163C, strain tif3, stronger effect = lower value 1 | locus YPR167C, strain met16, stronger effect = lower value 1 | strain wtn01, stronger effect = lower value 1
